# High-throughput results (PubChem BioAssay)
# Sampled rows, rich in hits. Any-hit rate of the full collection: about 1.4%.
# GALR2 blocker = GALR2 antagonists in receptor-expressing cells, primary screen. Galanin receptor type 2 (Homo sapiens), O43603. AID 828, 2007. 140,000 compounds, 0.39% hits. inhibition, % at 4 µM. antagonist mode;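 further: cells stimulated with galanin 1-16 at roughly its EC80; 0% = agonist challenge control and 100% = basal control without agonist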
# GALR2 agonist = GALR2 receptor agonists, primary screen, cell-based; Galanin receptor type 2 (Homo sapiens), O43603; GALR2-expressing cells, agonist activation read-out; activation, % (concentration not given with the values); 140,000 compounds, 0.48% hits; in the data active means activation above about 5%, passing the limit was not always enough;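 further: 0% = vehicle buffer wells and 100% = reference agonist at full effect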
# LYP act = LYP phosphatase activators, primary screen, biochemical, DiFMUP fluorescence, 2 µM; activation, % at 2 µM; 96,000 compounds, 0.11% hits; recombinant LYP; 0 = plate median, 100 = signal doubled; Tyrosine-protein phosphatase non-receptor type 22 (Homo sapiens), Q9Y2R2;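 active means activation at 2 µM above a set limit, the mean plus 5 SD, cut at about 37% in these data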
# LYP inh 2 = PTPN22 phosphatase inhibitors, primary screen, biochemical, DiFMUP fluorescence, 2 µM; Tyrosine-protein phosphatase non-receptor type 22 (Homo sapiens), Q9Y2R2; recombinant LYP catalytic domain; inhibition, % at 2 µM; 96,000 compounds, 0.21% hits; AID 640, 2007;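 active means inhibition at 2 µM at or above a set limit, the screen mean plus 3 SD, cut at about 24% in these data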;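 further: 0% = DMSO with enzyme and 100% = enzyme fully blocked by orthovanadate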
# S1P2 agonist = S1P2 receptor agonists, primary screen, cell-based; Sphingosine 1-phosphate receptor 2 (Homo sapiens), O95136; S1P2-expressing cell line, agonist reporter read-out; activation, % at 4.5 µM; 97,000 compounds, 0.46% hits; AID 729, 2007; in the data active means activation above about 16%;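 further: 0% = vehicle low control and 100% = maximal reference agonist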
# Target sequence (O95136 whole entry, looked up): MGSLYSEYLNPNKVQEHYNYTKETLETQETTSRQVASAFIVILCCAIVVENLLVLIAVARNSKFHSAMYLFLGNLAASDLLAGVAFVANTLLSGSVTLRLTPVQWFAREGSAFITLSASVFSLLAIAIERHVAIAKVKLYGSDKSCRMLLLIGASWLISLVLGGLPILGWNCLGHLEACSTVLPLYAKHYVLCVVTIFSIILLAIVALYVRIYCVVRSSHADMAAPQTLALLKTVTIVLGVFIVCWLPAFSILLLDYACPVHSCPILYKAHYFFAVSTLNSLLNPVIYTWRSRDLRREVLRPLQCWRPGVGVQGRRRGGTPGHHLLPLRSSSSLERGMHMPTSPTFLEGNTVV
# S1P2 blocker = human S1P2 receptor antagonists, primary screen, cell-based; cell-based S1P2 antagonist assay, inhibition at 5 uM; inhibition, % at 5 µM; 97,000 compounds, 0.21% hits; in the data active means inhibition above about 45%;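 further: CRE beta-lactamase reporter cells expressing human S1P2 stimulated with S1P; 0% = agonist at EC80 alone and 100% = agonist plus reference antagonist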
# GALR2 ag confirm = GALR2 agonists, retest of hits, confirmation, cell-based. AID 864, 2007. 460 compounds, 10% hits. activation, % at 5.6 µM. shares compounds with GALR2 agonist. GALR2-expressing cells, agonist activation; in the data active means activation above about 8.4%;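 further: 0% = buffer-only vehicle wells and 100% = full reference agonist response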
# BLA activ ctr = activators of NFAT-driven beta-lactamase reporter, confirmation, counter-screen for GALR2 agonist project, CHO NFAT-bla cells, FRET readout; activation, % at 5.6 µM; shares compounds with GALR2 agonist; beta-lactamase FRET activation; 460 compounds, 10% hits;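 active means activation above the screen-wide mean activation plus 3 SD, cut at about 8% in these data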;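 further: 0% = DMSO with PBS wells and 100% = thapsigargin positive control wells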
# GALR2 blk conf = GALR2 antagonists, retest of hits, confirmation, cell-based; shares compounds with GALR2 blocker; GALR2-expressing cells, antagonist mode, inhibition; inhibition, % at 4 µM; 480 compounds, 60% hits;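 further: cells stimulated with galanin at about its EC80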
# BLA inh counter = inhibitors of NFAT-driven beta-lactamase reporter, confirmation, counter-screen for GALR2 antagonist project, CHO NFAT-bla cells, FRET readout. shares compounds with GALR2 blocker. thapsigargin-stimulated. inhibition, % at 4.2 µM. 480 compounds, 36% hits;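 active means inhibition above the mean inhibition across tested compounds plus 3 SD, cut at about 27% in these data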;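 further: 0% = 500 nM thapsigargin stimulated wells and 100% = unstimulated BSA only wells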
# Active calls of the source: *; . = no result shown. Unless noted, no stated cut-off is given here; in the data, active means inhibition above about 27%; inactive means the rest.
SMILES,GALR2 blocker,GALR2 agonist,LYP act,LYP inh 2,S1P2 agonist,S1P2 blocker,GALR2 blk conf,BLA inh counter,others
COc1ccc(/C=N/NC(=O)C(N)=O)c(OC)c1OC,27*,-2,.,.,.,.,9,13,
Cn1c(-c2c(N)n(CCCc3ccccc3)c3nc4ccccc4nc23)nc2ccccc21,38*,0,1,1,-13,75*,51*,55*,
COc1ccc(COc2ccsc2C(=O)Nc2ccc(Cl)cc2)cc1,52*,-1,-14,17,0,-7,15,21,
CC1(C)CC(=O)C2=C(C1)N(CCN1CCOCC1)C1=C(C(=O)CC(C)(C)C1)C2c1cccc(Cl)c1,0,9,5,-5,6,-8,.,.,GALR2 ag confirm=2;BLA activ ctr=3
N#CC(C#N)=C1C=CC=CN1/C(=C\c1ccco1)C(=O)c1ccc(Br)cc1,65*,0,.,.,.,.,68*,68*,
C=CCn1cc(/C=N/Nc2nc3ccccc3[nH]2)c2ccccc21,28*,-1,.,.,.,.,29*,11,
COc1ccc(C(=O)c2cc([N+](=O)[O-])ccc2N2CCOCC2)cc1,34*,2,.,.,.,.,28*,49*,
COc1ccc(Nc2nc(N3CCCC3)c3ccccc3n2)cc1,30*,1,.,.,.,.,36*,14,
O=C(COc1ccccc1Cl)N1CCN(c2ccc([N+](=O)[O-])c(N3CCOCC3)c2)CC1,0,-3,4,1,-9,3,.,.,
O=C(CN(c1ccc(F)cc1)S(=O)(=O)c1ccc2c(c1)OCCO2)Nc1ccccc1,-9,-2,7,-5,-1,-1,.,.,
CN1/C(=C\C(=O)C(F)F)C(C)(C)c2ccccc21,4,0,-2,4,-2,15,.,.,
CC(C)OC(=O)CSc1nc2ccccc2s1,34*,-3,0,2,-4,-24,6,15,
CCc1ccccc1NC(=O)CN(C)C(=O)Cn1ncc(Cl)c(Cl)c1=O,78*,-2,.,.,.,.,75*,23,
COc1ccc(NC(=O)/C(Cl)=C(/Cl)S(=O)(=O)Cc2ccc(C)cc2)cn1,78*,0,-7,6,-11,90*,93*,95*,
Cc1c(C(=O)N/N=C/c2ccccc2)[nH]c2ccc(Cl)cc12,4,-1,.,.,.,.,.,.,
O=C(NC(Nc1nc2ccc([N+](=O)[O-])cc2s1)(C(F)(F)F)C(F)(F)F)c1ccccc1Cl,96*,-2,.,.,.,.,94*,91*,
COC(=O)c1ccccc1NC(=O)C1CCN(C(=O)c2ccc(OC)cc2)CC1,-4,0,6,-8,-2,-15,.,.,
Cc1cnc(NC(=O)Cc2c[nH]c3ccccc23)s1,33*,-3,2,-2,-7,10,25,5,
COc1ccc(Br)cc1CN1CCCC(C(=O)N2CCCCC2)C1 (configuration not stated),-7,-2,-7,7,-2,-3,.,.,
CCSc1nnc(-c2ccccc2N=Cc2c(C)[nH]n(-c3ccccc3)c2=O)c(=O)[nH]1,5,0,.,.,.,.,.,.,
O=C(Nc1ccc(O)c(C(=O)O)c1)c1ccc2c(c1)C(=O)N(CC1CCCO1)C2=O (configuration not stated),2,0,.,.,.,.,.,.,
Cc1ccccc1NC(=O)/C=C/c1ccc([N+](=O)[O-])s1,34*,1,.,.,.,.,60*,62*,
COc1ccc(C2=NOC(C(=O)Nc3ccc(C(C)=O)cc3)C2)cc1OC (configuration not stated),11,-1,-4,4,-5,15,.,.,
Nc1c(C(=O)Nc2nc3ccccc3s2)sc2nc(-c3cccs3)ccc12,41*,0,-31,35*,-13,73*,49*,49*,
O=C(COC(=O)c1ccccc1C(=O)c1ccc(Cl)c([N+](=O)[O-])c1)NC1CCCCCC1,31*,-2,-15,15,3,59*,64*,52*,
SMILES,GALR2 blocker,GALR2 agonist,LYP act,LYP inh 2,S1P2 agonist,S1P2 blocker,GALR2 blk conf,BLA inh counter,others
CCOC(=O)Cc1csc(NC(=O)CCCCCN2C(=O)c3ccccc3C2=O)n1,9,-3,-9,7,-5,18,.,.,
O=C(NCCO)c1ccc2c(c1)S(=O)(=O)c1ccccc1C2=O,-5,0,3,-4,-3,1,.,.,
CCN1CCN(CCNC(=O)C2CCCN(Cc3nc(-c4cccc(Cl)c4)oc3C)C2)CC1 (configuration not stated),-2,-3,.,.,-3,19,.,.,
O=C(Nc1nccs1)C1CC2CCC1C2 (configuration not stated),7,-3,-6,2,-6,5,.,.,
O=C(N/N=C/c1ccc[nH]1)c1ccc([N+](=O)[O-])cc1,3,-1,.,.,.,.,.,.,
CCNC(=S)N(Cc1ccc2c(c1)OCO2)C1CC(=O)N(c2ccc(F)cc2)C1=O (configuration not stated),1,11,1,4,-7,-2,.,.,GALR2 ag confirm=-1;BLA activ ctr=-2
CCN(CC)c1ccc(C(=O)N/N=C(\C)c2ccc(O)cc2)cc1,30*,-3,.,.,.,.,24,7,
CCCCN(C)CCn1c(=S)[nH]c2ncccc2c1=O,32*,-4,9,-10,-3,-6,10,-1,
CC(C)(C)c1ccc(OCCNC(=O)c2ncn[nH]2)cc1,31*,-1,-5,6,-3,-3,5,8,
O=C1C=C(NC2=CC3OC(c4ccccc4)OCC3OC2=O)CCC1 (configuration not stated),70*,-1,.,.,.,.,84*,74*,
O=C(CCC1CCCCC1)NNC(=O)NC12CC3CC(CC(C3)C1)C2,10,-2,-4,4,-5,-7,.,.,
Cc1cc(C(=O)CN2C(=O)c3cccc(N)c3C2=O)c(C)n1Cc1cccs1,21,8,-5,2,9,0,.,.,GALR2 ag confirm=1;BLA activ ctr=2
CCOC(=O)COc1ccc(S(=O)(=O)NCc2ccncc2)cc1,33*,-1,1,-2,-4,43,33*,1,
Cc1ccc2nsnc2c1NC(=O)c1ccc(-c2cc(Cl)ccc2Cl)o1,38*,10,-13,18,4,28,23,21,GALR2 ag confirm=11*;BLA activ ctr=3
